Laboratory results taken from PubChem BioAssay AID1845227 (National Center for Advancing Translational Sciences (NCATS), 2023).
Results filed as inconclusive are left out. Values without a mark were called inactive. Activity calls are given as the source filed them. Calls come from the whole dose curve; as a rule, active = well fitted inhibition curve with a large enough effect; inconclusive = small, poorly fitted or top-dose-only effect; inactive = no such curve, though single readings can be large or run the other way.

biological target: Luciferin 4-monooxygenase (Photinus pyralis) (UniProt P08659); assay: Confirmatory firefly luciferase (FLuc) qHTS assay for identification of artifact compounds; conditions: purified FLuc enzyme, luminescence, 5 min; series mostly up to 38.9 µM; activity change, negative = inhibition: at the top concentration
From the text: PI: Alexander Tropsha Ph.D. UNC Eshelman School of Pharmacy University of North Carolina, Chapel Hill, North Carolina Hits from high-throughput screening (HTS) of chemical libraries are often false positives due to their interference with the assay detection technology. In response to this problem, we generated the largest publicly available library of chemical liabilities and developed a free webtool to predict HTS artifacts, both of which are described herein. More specifically, we generated, curated, and integrated HTS datasets for thiol reactivity, redox activity, and luciferase (firefly and nano) activity. Using these curated datasets, we developed and validated several Quantitative Structure-Interference Relationship (QSIR) models to predict nuisance behavior. […] These models were employed for virtual profiling of the National Center for Advancing Translational Science's (NCATS) in-house library, and 256 compounds for each assay were selected for the experimental validation of nuisance behavior. The BA for these external predictions ranged from 58 to 78% for compounds within the applicability domains of the models. […] The models developed in this study, along with aggregation models previously developed by our group (SCAM Detective) were implemented in "Liability Predictor," an online tool which may be used as part of chemical library design or for triaging HTS hits. Both the models and the curated datasets are publicly available at https://liability.mml.unc.edu/.
PROTOCOL TABLE SEQUENCE No. (e.g., 1, 2, 3, etc.); […] (e.g., Cells, Incubation, Reagent, etc.); VALUE; DESCRIPTION. 1; Reagent; 3 uL; Luciferase substrate mixture. 2; Compounds and control; 16 nL; Kalypsis pin tool (Wako USA) equipped with a 1536-well pin head. 3; Incubation; 15 min. 4; Reagent; 1 uL; Luciferase enzyme. 5; Incubation; 5 min. 6; Detection; Luminescence, ViewLux microplate reader. NOTES (numbers refer to Sequence numbers above) 1. 3 uL of luciferase substrate mixture containing D-luciferin and ATP (final concentrations of 10 uM and 10 uM, respectively) in assay buffer (10 mM Mg-acetate, 0.01% Tween-20, 0.05% bovine serum albumin, 50 mM Tris acetate, pH 7.6) was dispensed into all wells of a 1536-well assay plate (solid-bottom white plate; Greiner Bio One, Monroe, NC). 2. A Wako Pin-tool (Wako Automation, Richmond, VA) was used to transfer 16 nL of compounds (consisting of 7-plates in qHTS format, final concentration range 18.3 nM to 114 uM) or control PTC124 (final concentration range 1.22 nM to 40 uM). 3. 15 min. incubation at room temperature protected from light. 4. 1 uL of luciferase enzyme (final concentration 10 nM, Photinus pyralis luciferase) or buffer was dispensed for a final assay volume of 4 uL. 5. Plates were centrifuged (121xg, 15 seconds) and incubated for 5 minutes. 6. Samples were read for luminescence on a ViewLux CCD imager (PerkinElmer). Data were normalized to no-enzyme (0% activity) and no-inhibitor (DMSO; 100%) controls and the resulting percent inhibition data were fitted to a 4-parameter Hill equation using NCATS in-house software.
Potency is the fitted concentration of half-maximal effect.

SMILES | activity change, negative = inhibition | Potency
COC(=O)[C@]1(C)CC[C@@]2(C)CC[C@@]3(C)C4=CC=C5C(=CC(=O)C(O)=C5C)[C@@]4(C)CC[C@@]3(C)C2C1 (stereo not given in full) | -15.8% | 
CN(C)[C@@H]1C(=O)C(C(N)=O)=C(O)[C@@]2(O)C(=O)C3=C(O)c4c(O)ccc(Cl)c4[C@@](C)(O)[C@H]3C[C@@H]12 | -8.7% [at 13.1 µM] | 
CC(=O)OCC(=O)[C@H]1CC[C@H]2[C@@H]3CC[C@H]4C[C@H](O)CC[C@]4(C)[C@H]3C(=O)C[C@]12C | 4.2% [at 13.1 µM] | 
C[C@@]12CCC(OS(=O)(=O)O)C[C@@H]1CCC1C2CC[C@]2(C)C(=O)CCC12 (stereo not given in full) | 11.6% | 
O=C(O)c1cc[c]([Hg][S]c2ncnc3nc[nH]c23)cc1 |  | 12.2 µM (active)
